Shown are actives, neighbours in structure and some others; about 3.8% of the full set was active somewhere.
TIM10 inh – inhibits growth of TIM10 yeast strain | actives 1.4% (n = 330,000) | S. cerevisiae TIM10 strain growth, BacTiter-Glo luminescence, 24 h | inhibition, % at 10 µM;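 active = inhibition of 40% or more at the single tested concentration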;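 note: wild-type TIM10 isogenic control strain grown at permissive 25 °C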
tim10-1 inh – inhibits growth of tim10-1 mutant yeast; S. cerevisiae tim10-1 ts strain growth, BacTiter-Glo, 24 h; inhibition, % at 20 µM; actives 2.2% (n = 330,000); AID 463190;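 active = inhibition of at least 40%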;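 note: mutant grown at 25 °C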
Beta2AR agonist – activates human beta-2 adrenergic receptor causing internalization | Am2.2-beta2AR cells, FAP receptor internalization, flow cytometry | response, % (no concentration beside the values) | P07550 | actives 0.43% (n = 340,000);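 active = response above a set limit, near 3 SD of response in nonfluorescent compounds, cut at about 42% in these data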
Target sequence (P07550 whole entry, looked up): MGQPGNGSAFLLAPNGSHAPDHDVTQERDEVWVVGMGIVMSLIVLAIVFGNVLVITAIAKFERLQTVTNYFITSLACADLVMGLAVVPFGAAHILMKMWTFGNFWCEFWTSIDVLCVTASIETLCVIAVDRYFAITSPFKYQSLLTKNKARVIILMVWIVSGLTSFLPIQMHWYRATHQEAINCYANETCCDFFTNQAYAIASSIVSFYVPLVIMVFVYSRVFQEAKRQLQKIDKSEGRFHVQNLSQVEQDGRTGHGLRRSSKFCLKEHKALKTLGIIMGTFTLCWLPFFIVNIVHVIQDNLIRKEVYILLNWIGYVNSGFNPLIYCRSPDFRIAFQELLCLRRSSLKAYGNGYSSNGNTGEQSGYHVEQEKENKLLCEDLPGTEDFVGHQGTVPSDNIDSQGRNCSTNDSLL
PfHsp90 set2 – growth inhibition of yeast expressing Plasmodium Hsp90 | S. cerevisiae expressing PfHsp90, BacTiter-Glo ATP, 48 h; yeast lacking PDR1 and PDR3 efflux regulators | inhibition, % at 9.4 µM | actives 0.32% (n = 310,000) | AID 504621;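 active = every replicate shows inhibition above about 80%, whatever the replicate mean, limit read from the data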
tim23-1 inh – growth inhibitors of tim23-1 mutant yeast; S. cerevisiae tim23-1 growth, BacTiter-Glo luminescence, 24 h; inhibition, % at 20 µM; actives 1.3% (n = 330,000); AID 463212;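 active = growth inhibition of the mutant yeast at or above 50%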;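 note: temperature-sensitive mutant grown at 25 °C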
B2AR ag CP1 – activates human beta-2 adrenergic receptor; shares compounds with Beta2AR agonist; percent response (surface receptor), % at 10 µM; Am2.2-beta2AR cells, FAP surface receptor, flow cytometry; hits give low values; AID 540358; actives 25% (n = 1,100);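 active = surface receptor percent response at or below 58%, roughly 3 SD from nonfluorescent compounds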
B2AR FAP counter – flagged in Am2.2 fluorescence counterscreen for beta-2AR agonists; shares compounds with Beta2AR agonist; Am2.2 cells, FAP fluorogen flow cytometry; hits give low values; calls only at 10 µM; 1,100 tested, under 10 active;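 active = percent response below a set limit in fluorescence channel 1 and below 50% in channel 8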
Large screens that a line does not name were inactive (follow-up assays come after a bar, where shown).

Cc1ccc(C(=O)NCCNC(=O)c2ccc(C)nc2)cc1	Beta2AR agonist 61 | B2AR ag CP1 inactive | B2AR FAP counter inactive
CN(C)CCCN(C(=O)CCc1ccccc1)c1nc2ccc(Br)cc2s1	Beta2AR agonist 43.6 | B2AR ag CP1 inactive | B2AR FAP counter inactive
C=CCn1c(Sc2ncc([N+](=O)[O-])s2)n[nH]c1=O	none
COC(=O)[C@H](Cc1ccccc1)NC(=O)NCCc1ccc(OC)cc1	none
CCn1cc(CN2CCC(Oc3ccc(C(=O)N4CCCCC4)cc3)CC2)cn1	none
Cc1cccc(C)c1N=C1NN=C(c2ccccc2F)CS1	none
COc1ccccc1CN1CCC(n2nccc2NC(=O)CCc2ccccc2)CC1	none
c1cncc(CNc2ncnc3sc4c(c23)CCCC4)c1	none
COc1ccc(-n2nc3c(N4CCC(C(=O)NCc5ccco5)CC4)nnc(C)c3c2C)cc1	none | B2AR ag CP1 inactive | B2AR FAP counter inactive
COc1ccccc1NC(=O)CCCc1nnc2n(C)c(=O)c3sccc3n12	none
CSc1ccc(CN2CCC(Oc3ccc(C(=O)N4CCCC4)cc3)CC2)cc1	Beta2AR agonist 51.1 | B2AR ag CP1 inactive | B2AR FAP counter inactive
O=C(CSc1ccccn1)c1ccc2c(c1)OCO2	Beta2AR agonist 52.5 | B2AR ag CP1 inactive | B2AR FAP counter inactive
O=C1NCCNC1c1ccccc1 (centres undefined)	none (no result: TIM10 inh, tim10-1 inh, tim23-1 inh)
COc1ccc(Cl)c(NC(=O)Cn2nnc(-c3ccccc3N)n2)c1	none | B2AR ag CP1 inactive | B2AR FAP counter inactive
O=C(COC(=O)[C@@H]1CC(O)CN1S(=O)(=O)c1ccc2c(c1)OCCO2)Nc1cc(F)ccc1F (some centres undefined)	none
CC(C)(C)c1ccc(S(=O)(=O)N2CCN(C(=O)C3=COCCO3)CC2)cc1	none
O=C(COC(=O)c1ccccc1O)NC12CC3CC(CC(C3)C1)C2	none (no result: Beta2AR agonist)
COc1ccc(N2C(=O)CC(N3CCCCC3)C2=O)cc1 (centres undefined)	none
CCOC(=O)CCNC(=O)c1ccc2nc(C3CCCCC3)oc2c1	none
O=C(CN1CCN(C(=O)c2ccc(-c3nc4ccccc4s3)o2)CC1)Nc1ccc(F)cc1	none
COC(=O)c1ccccc1NC(=O)Cn1nnc(-c2ccc(OC)cc2)n1	none | B2AR ag CP1 inactive | B2AR FAP counter inactive
O=C(NC(=S)NC1CCCC1)c1ccccc1Br	none
COc1cc(/C=C/C(=O)c2ccc(O)cc2)ccc1OCC#N	none
CNc1nc(-c2c(C)[nH]c3ccc(OC)cc23)cs1	Beta2AR agonist 60 | B2AR ag CP1 inactive | B2AR FAP counter inactive
Nn1c(SCc2cn3cc(Cl)ccc3n2)nnc1-c1ccncc1	none
CC1(c2ccc(Cl)cc2)NC(=O)N(CN2CCOCC2)C1=O (centres undefined)	none
O=[N+]([O-])c1cccc(S(=O)(=O)N2CCCCC2c2cccnc2)c1 (centres undefined)	none
CCOC(=O)Cn1nnnc1CN(Cc1ccccc1)Cc1cc2cc(CC)ccc2[nH]c1=O	Beta2AR agonist 100.2 | B2AR ag CP1 inactive | B2AR FAP counter inactive
Cc1ccc(N2C(=O)c3ccccc3C2=O)cc1	none
O=C(CNc1ccc2ccccc2c1)N/N=C/c1ccncc1	none
CN(CC(=O)Nc1cccc2ccccc12)C(=O)c1cccc(S(=O)(=O)N(C)C)c1	none
CC(C)(C)NC(=O)Nc1nnc(SCC(=O)NC2CCCCC2)s1	none
COc1ccc(S(=O)(=O)N(Cc2ccco2)Cc2cc3ccccc3[nH]c2=O)cc1	none | B2AR ag CP1 inactive | B2AR FAP counter inactive
Cn1c(CNc2nc(-c3ccccc3)cs2)nnc1SCC(=O)N1CCc2ccccc21	Beta2AR agonist 46 | B2AR ag CP1 inactive | B2AR FAP counter inactive
CCc1ccc(S(=O)(=O)Nc2ccc(O)c3c(=O)cc(-c4ccccc4Cl)oc23)cc1	none
CC1CCN(CCCNC(=O)c2coc3nc4ccccc4nc23)CC1	none
COc1ccc(-c2ccc(NC(=O)c3ccc(Br)o3)cc2)nn1	none
O=S(=O)(Nc1cccc2cccnc12)c1ccccc1	Beta2AR agonist 45.9 | B2AR ag CP1 inactive | B2AR FAP counter inactive
N/C(=N/OC(=O)c1ccccc1Cl)c1nonc1N	none
COc1ccc(C(=O)NCC(c2ccco2)N2CCc3ccccc32)cc1 (centres undefined)	Beta2AR agonist 54.4 (no result: PfHsp90 set2) | B2AR ag CP1 inactive | B2AR FAP counter inactive
N#Cc1nc(-c2ccco2)oc1N1CCCC1	none
O=C(CCc1ccccc1)N[C@@H]1c2ccccc2CC[C@@H]1OCc1ccccc1	none
O=C(CSC1=NS(=O)(=O)c2cc(F)ccc2N1)NCc1ccccc1Cl	none (no result: PfHsp90 set2)
Clc1ccc(OCc2nnc(SCc3nc4ccccc4[nH]3)n2Cc2ccco2)cc1	Beta2AR agonist 111 (no result: PfHsp90 set2) | B2AR ag CP1 39 | B2AR FAP counter inactive
O=c1cc(-c2ccccc2)oc2ccc(Cl)cc12	none (no result: TIM10 inh, tim10-1 inh, tim23-1 inh)
O=C(c1cccc(OC2CCN(Cc3ccc(F)cc3)CC2)c1)N1CCCC1	none
COc1ccccc1N1CCN(C(=O)CN(C)S(=O)(=O)c2ccc(C)cc2)CC1	none (no result: TIM10 inh, tim10-1 inh, Beta2AR agonist, PfHsp90 set2, tim23-1 inh) | B2AR ag CP1 46.7 | B2AR FAP counter inactive
COc1ccc(Cl)cc1C=CC=Nc1ccccc1O	none (no result: TIM10 inh, tim10-1 inh, tim23-1 inh)
CC(OC(=O)C1CCCCC1)C(=O)Nc1cccc([N+](=O)[O-])c1 (centres undefined)	none
COc1cc(C(=O)Nc2nc3ccccc3s2)ccc1OCc1c(C)noc1C	Beta2AR agonist 53.1 | B2AR ag CP1 inactive | B2AR FAP counter inactive
O=C(Cn1cc(C(F)(F)F)cc(Cl)c1=O)NCCc1ccc(Cl)cc1Cl	Beta2AR agonist 55.2 | B2AR ag CP1 inactive | B2AR FAP counter inactive
Cc1ccc(S(=O)(=O)NC(C)(C)CN2CCC(Cc3ccccc3)CC2)cc1	Beta2AR agonist 50.0 | B2AR ag CP1 inactive | B2AR FAP counter inactive
O=C(c1ccc(Cl)c([N+](=O)[O-])c1)N1CCN(c2ccccn2)CC1	none
Cc1ccc(C(C)NC(=O)C23CC4CC(CC(C4)C2)C3)cc1 (centres undefined)	none (no result: PfHsp90 set2)
COc1ccc(-c2coc3cc(O)cc(O)c3c2=O)cc1OC	none
